Records with an inconclusive call do not appear. Active and inactive are the calls of the source. Calls follow the shape of the dose curve; as a rule, active = well fitted cell-killing curve with a large enough effect; inconclusive = small, poorly fitted or top-dose-only effect, or effect the other way; inactive = no such curve, though single readings can be large or run the other way.
test: qHTS assay to identify small molecule inhibitors of chordoma cells - UCH-1 (AID 1259355); conditions: UCH-1 chordoma viability, CellTiter-Glo, 48 h, combination, with auranofin plus four topoisomerase inhibitors; series mostly up to 46.1 µM; activity, negative = inhibition: at the top concentration; also: nearly all actives have a fitted effect of over 55% in size
Description: NIH Chemical Genomics Center [NCGC]
Chordoma is a rare and slow growing tumor that can occur anywhere along the spine, from the base of the skull to the tailbone. Current treatment options for chordoma is surgery and radiation therapy for those who are not candidates for surgery. But chordomas tend to return in the same location or surrounding areas of the original tumor after surgery and/or radiation. Chemotherapy can slow down the progression of the tumor. As chordoma is slow growing, the general cytotoxic agents that kill fast growing cells are ineffective, and some patients have been reported to respond to molecularly targeted drugs.
NCATS Pharmaceutical Collection (NPC) containing approximately 3000 clinically approved and investigational drugs were used to screen at 15 concentrations in a chordoma cell lines, UCH-1, to identify small molecule compounds that can inhibit chordoma cell growth.
NCGC Assay Protocol Summary:
Human chordoma cell line UCH-1 was dispensed at 800 per well in 4uL of culture medium into white solid bottom 1536-well plates (Corning Life Sciences, Corning, NY) using a Multidrop Combi (Thermo Scientific, Waltham, MA) dispenser. The assay plates were incubated at 37 C and 5% CO2 for an overnight, and then 23nL of compounds dissolved in DMSO and positive control were transferred using a Pintool station (Wako, San Diego, CA). Compound treatment was followed by the addition of 1uL of the combination compounds (1uM Auranofin, 500nM each of Camptothecin, Doxorubicin, Rubitecan, and Topotecan) and assay medium to each well of the assay plates using Flying Reagent Dispenser (FRD, Aurora Discovery, San Diego, CA). The assay plates were incubated at 37 C and 5% CO2 for 48hr. Then 5uL of CellTiter-Glo reagent (Promega Corporation, Madison, WI) was added to each well of the assay plates using FRD. After 30min incubation at room temperature, the luminescence signal was quantified using a ViewLux plate reader (PerkinElmer, Shelton, CT).
% is scaled to controls: 0 for no effect and ±100 for the full control effect; potency is read from the fitted curve at half-maximal effect.

Row | SMILES | activity, negative = inhibition | Potency
1 | CC/C=C\C/C=C\C/C=C\C/C=C\C/C=C\CCCC(=O)O | -8.55% (inactive) | –
2 | C=C1CC[C@H](O)CC1=C/C=C1\CCC[C@]2(C)[C@@H]([C@H](C)/C=C/[C@H](C)C(C)C)CC[C@@H]12 | -6.79% (inactive) | –
3 | C=C[C@]1(C)C[C@@H](OC(=O)CSCCN(CC)CC)[C@]2(C)[C@H](C)CC[C@]3(CCC(=O)[C@H]32)[C@@H](C)[C@@H]1O | -9.27% (inactive) | –
4 | CC1(C)[C@@H]2CC[C@@]1(C)[C@H](OC(=O)CSC#N)C2 | -8.27% (inactive) | –
5 | CCC(C(=O)NC(N)=O)c1ccccc1 (stereo not given) | -1.14% (inactive) | –
6 | S=C=Nc1ccc(N=C=S)cc1 | -5.44% (inactive) | –
7 | CCN(CC)CCOCCOC(=O)C(CC)(CC)c1ccccc1 | -48.8% (inactive) | –
8 | NC(=O)[C@H]1O[C@@H](O)[C@H](O)[C@@H](O)[C@@H]1O | -5.04% (inactive) | –
9 | O=C(O)CCC/C=C\C[C@@H]1[C@@H](/C=C/[C@@H](O)COc2cccc(Cl)c2)[C@H](O)C[C@@H]1O | -8.15% (inactive) | –
10 | C#C[C@]1(O)CC[C@H]2[C@@H]3CCC4=C(CCC(=O)C4)[C@H]3CC[C@@]21C | -13.1% [at 20.6 µM] (inactive) | –
11 | O=[N+]([O-])O[C@@H]1CO[C@H]2[C@@H]1OC[C@@H]2O | -11.4% (inactive) | –
12 | Cc1cc(=O)c(C(=O)N[C@@H](C(=O)N[C@@H]2C(=O)N3C(C(=O)O)=C(CSc4nnnn4C)CS[C@H]23)c2ccc(O)cc2)c[nH]1 | -23.1% (inactive) | –
13 | NC(N)=O | 23.6% (inactive) | –
14 | C=C1CC[C@H](O)C/C1=C\C=C1/CCC[C@]2(C)[C@@H]([C@H](C)CCCC(C)C)CC[C@@H]12 | -15.4% (inactive) | –
15 | O=C(/C=C/c1cccc(F)c1)NC1CC1 | -13.2% (inactive) | –
16 | OCCOCCOCCO | 13% (inactive) | –
17 | C[C@H]1O[C@@H](O[C@H]2[C@@H](O)C[C@H](O[C@H]3[C@@H](O)C[C@H](O[C@H]4CC[C@@]5(C)[C@H](CC[C@@H]6[C@@H]5C[C@@H](O)[C@]5(C)[C@@H](C7=CC(=O)OC7)CC[C@]65O)C4)O[C@@H]3C)O[C@@H]2C)C[C@H](O)[C@@H]1O | – | 355 nM (active)
18 | CCCCCCCCCCCCCCCCCCCCCC(=O)Nc1ccn([C@@H]2O[C@H](CO)[C@@H](O)[C@@H]2O)c(=O)n1 | -6.29% (inactive) | –
19 | CC1CCC(NC(=O)N(CCCl)N=O)CC1 (stereo not given) | 7.45% (inactive) | –
20 | Nc1nc2c(c(=O)[nH]1)N(C=O)C(CNc1ccc(C(=O)N[C@@H](CCC(=O)O)C(=O)O)cc1)CN2 (stereo not given in full) | 2.41% [at 20.6 µM] (inactive) | –

Row | SMILES | activity, negative = inhibition | Potency
21 | CN[C@H](CC(C)C)C(=O)N[C@H]1C(=O)N[C@@H](CC(N)=O)C(=O)N[C@H]2C(=O)N[C@H]3C(=O)N[C@H](C(=O)N[C@@H](C(=O)O)c4cc(O)cc(O)c4-c4cc3ccc4O)[C@H](O)c3ccc(c(Cl)c3)Oc3cc2cc(c3O[C@@H]2O[C@H](CO)[C@@H](O)[C@H](O)[C@H]2O[C@H]2C[C@](C)(N)C(O)[C@H](C)O2)Oc2ccc(cc2Cl)[C@H]1O (stereo not given in full) | 9.71% (inactive) | –
22 | C[C@H](CCC(=O)O)[C@H]1CC[C@H]2[C@@H]3CC[C@@H]4C[C@H](O)CC[C@]4(C)[C@H]3C[C@H](O)[C@]12C | 7.66% (inactive) | –
23 | CCCCC/C=C\CCC(=O)N[C@H]1[C@H](Oc2c3cc4cc2Oc2ccc(cc2Cl)[C@@H](O[C@@H]2O[C@H](CO)[C@@H](O)[C@H](O)[C@H]2NC(C)=O)[C@@H]2NC(=O)[C@H](NC(=O)[C@@H]4NC(=O)[C@H]4NC(=O)[C@@H](Cc5ccc(c(Cl)c5)O3)NC(=O)[C@H](N)c3ccc(O)c(c3)Oc3cc(O)cc4c3)c3ccc(O)c(c3)-c3c(O[C@H]4O[C@H](CO)[C@@H](O)[C@H](O)[C@@H]4O)cc(O)cc3[C@@H](C(=O)O)NC2=O)O[C@H](CO)[C@@H](O)[C@@H]1O | -6.81% [at 20.6 µM] (inactive) | –
24 | COc1ccc(/C=N/NC(=O)c2ccncc2)c(C(=O)O)c1OC | -0.361% (inactive) | –
25 | CCCCC | -10.1% (inactive) | –
26 | OCC(O)CO | -14.3% (inactive) | –
27 | COc1ccc(C(=O)/C(Br)=C\C(=O)O)cc1 | -17% (inactive) | –
28 | CN[C@@H]1[C@H](O[C@H]2[C@H](O[C@H]3[C@H](O)[C@@H](O)[C@H](N=C(N)N)[C@@H](O)[C@@H]3N=C(N)N)O[C@@H](C)[C@]2(O)CO)O[C@@H](CO)[C@H](O)[C@H]1O | 14.5% (inactive) | –
29 | CC(=O)Oc1cccc(C(=O)O)c1OC(C)=O | -12.9% (inactive) | –
30 | CC(=O)Nc1c(I)c(C(=O)N[C@H]2C(O)O[C@H](CO)[C@@H](O)[C@@H]2O)c(I)c(N(C)C(C)=O)c1I (stereo not given in full) | -35.2% [at 20.6 µM] (inactive) | –
31 | COC1[C@@H](O[C@@H]2O[C@H](C)[C@@H](O[C@H]3C[C@@](C)(O)[C@H](OC(=O)CC(C)C)[C@H](C)O3)[C@H](N(C)C)[C@H]2O)[C@@H](CC=O)C[C@@H](C)[C@@H](O)/C=C/C=C/C[C@@H](C)OC(=O)C[C@H]1OC(C)=O (stereo not given in full) | -37.3% [at 20.6 µM] (inactive) | –
32 | CC(C)NCC(O)COc1ccccc1-n1cccc1 (stereo not given) | 1.56% (inactive) | –
33 | O=P(O)(O)CP(=O)(O)O | -10.6% (inactive) | –
34 | CC(C)(C)NC[C@H](O)COc1ccccc1C1CCCC1 | -30.9% [at 20.6 µM] (inactive) | –
35 | CN(C)C(=O)CCSC(SCCC(=O)O)c1cccc(/C=C/c2ccc3ccc(Cl)cc3n2)c1 (stereo not given) | -22.5% (inactive) | –
36 | CO[C@H]1C[C@@H]2CC[C@@H](C)[C@@](O)(O2)C(=O)C(=O)N2CCCC[C@H]2C(=O)O[C@H]([C@H](C)C[C@@H]2CC[C@@H](OC(=O)C(C)(CO)CO)[C@H](OC)C2)CC(=O)[C@H](C)/C=C(\C)[C@@H](O)[C@@H](OC)C(=O)[C@H](C)C[C@H](C)/C=C/C=C/C=C/1C | -0.0197% (inactive) | –
37 | Cc1cccc(C)c1Nc1ncccc1C(=O)O | -11.5% (inactive) | –
38 | CC[C@H]1OC(=O)[C@H](C)[C@@H](O[C@H]2C[C@@](C)(OC)[C@@H](O)[C@H](C)O2)[C@H](C)[C@@H](O[C@@H]2O[C@H](C)C[C@H](N(C)C)[C@H]2O)[C@](C)(O)C[C@@H](C)CN(C)[C@H](C)[C@@H](O)[C@]1(C)O | 1.62% (inactive) | –
39 | CCCC(=O)O | -11.3% (inactive) | –
40 | O=P(O)(O)O | -12.5% (inactive) | –
